Compound activity (PubChem)
Most compounds without a hit are left out; they make up all but 14% or so of the library.
A350 fluor: compounds fluorescent in Alexa 350 spectral region; Compound autofluorescence, 340/450 nm, Alexa 350 dye-equivalents; hits give high values; AID 590; max dye-equivalent concentration, M; actives 11% (n = 59,000); in the data active means max dye-equivalent concentration above about 10 nM; inconclusive means mostly about 1.1 nM to 9.6 nM
AID923: qHTS Assay for Allosteric/Competitive Inhibitors of Caspase-1: Spectroscopic Profiling in AFC Spectral Region | actives 1.1% (n = 75,000) | Potency, µM (doses to about 57.5 µM), for inactives: top-dose fluorescence increase, actives largely listed as activators | AID 923, 2007 | compound fluorescence, AFC spectral region (405/520 nm); further: potency means the concentration at half of the fitted maximal effect; 0% is about no effect
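Titrations up to 57 uM read every 20 sec for 3 min (405/520 nm) with 50 nM caspase 1 and 5 uM Ac-WEHD-AFC, pH 7.5 HEPES buffer. Fluorescence-vs-time intercept gave baseline, scaled against on-plate AFC standard.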
CRE-bla Fsk: CRE-bla signaling modulation under forskolin stimulation | CHO CRE-bla reporter (cAMP response element driving beta-lactamase), forskolin EC10, beta-lactamase ratio | Potency, µM (doses to about 38.2 µM), inactives show top-dose activity change, negative = inhibition, usual class: activators | actives 2.5% (n = 71,000); active means well fitted activation curve with a large enough effect in the signal ratio, with a control signal flat, not every such curve was filed as active; inconclusive means small, poorly fitted or top-dose-only effect, or effect the other way, or a change in a side signal; the % refers to the signal ratio; further: potency means the concentration at half of the fitted maximal effect; % of control where 0% means no effect
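Forskolin analogue NKH 477 at EC10 stimulated CRE-driven beta-lactamase in CHO cells alongside compound dilution series. Beta-lactamase was measured with CCF4, excitation 405 nm, emission ratio 460/530 nm.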
HSD17B inh: inhibitors of human HSD17B10 dehydrogenase | Q99714 | recombinant HSD17B10, NADH fluorescence kinetic | Potency, µM (highest dose often 57.1 µM), for inactives: at the highest dose activity change, negative = inhibition, actives largely listed as inhibitors | actives 7.6% (n = 75,000);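 further: the protocol describes HADH2 (HSD17B10) and not the HSD17B4 of the title; potency means the concentration at half of the fitted maximal effect; on the % scale 0 is the no-effect control and ±100 the full control effect; nearly all actives have a fitted effect of over 70% in size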
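Activity followed as NADH fluorescence increase (ex 360, em 450 nm) every 30 seconds for 4 min, using final 90 uM beta-hydroxybutyryl CoA and 1 mM NAD+. Recombinant His-tagged enzyme, 20 nM, pH 9.0 Tris buffer, 15 min compound preincubation.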
HADH2 inh: inhibitors of human HADH2 dehydrogenase | recombinant HADH2, NADH fluorescence, beta-hydroxybutyryl-CoA | Potency, µM (series often up to 57.1 µM), without a hit: at the top dose activity change, negative = inhibition, most hits filed as inhibitors | actives 3.4% (n = 73,000); further: potency means the concentration at half of the fitted maximal effect; on the % scale 0 is the no-effect control and ±100 the full control effect; nearly all actives have a fitted effect of over 60% in size
Target sequence (Q99714 whole entry, looked up, one chain of several): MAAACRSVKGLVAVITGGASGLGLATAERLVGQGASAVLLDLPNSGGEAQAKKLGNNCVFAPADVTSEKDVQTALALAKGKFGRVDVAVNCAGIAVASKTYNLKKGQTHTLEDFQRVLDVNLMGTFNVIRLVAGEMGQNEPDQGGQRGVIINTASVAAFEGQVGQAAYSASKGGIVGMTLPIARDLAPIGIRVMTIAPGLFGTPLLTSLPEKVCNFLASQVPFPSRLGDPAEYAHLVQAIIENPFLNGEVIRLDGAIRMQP
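20 nM HADH2 + cpd, 15 min RT; add 1 mM NAD+/90 uM beta-hydroxybutyryl-CoA; kinetic fluorescence 360/450 nm, 4 min. Tris-HCl pH 9.0, 0.01% Tween-20.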
4MU fluor: compounds fluorescent in 4-MU spectral region. compound autofluorescence, 340/450 nm, 4-MU equivalents; hits give high values. max dye-equivalent concentration, M. actives 11% (n = 59,000). AID 589; in the data active means max dye-equivalent concentration above about 10 nM; inconclusive means mostly about 1.1 nM to 9.6 nM
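Intrinsic fluorescence at 340/450 nm (ex/em) was read after 15 min at room temperature in pH 8.0, 100 mM Tris. Each compound concentration expressed as 4-MU-equivalent concentration from a six-point 4-MU standard series on each plate.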
Starred values were filed as active, the others as inactive; [ ] = another dose, or the depositor's remark. Unless noted, the call rests on the fitted dose curve; in most records, active means well fitted curve in the direction sought with a large enough effect; inconclusive means small, poorly fitted or top-dose-only effect, or another doubt; inactive means no such curve, though single readings can be large; an effect the other way counts as inactive or inconclusive.

How did O=C1c2ccccc2N2C(=O)c3ccccc3C2N1Cc1ccco1 (stereo unspecified) do in these assays?
AID923: 1%; CRE-bla Fsk: inconclusive; HSD17B inh: -14%; HADH2 inh: inconclusive

What do the screens show for `Cn1c(=O)c(C(=O)CN2CCOCC2)c(N)n(Cc2ccccc2)c1=O`?
A350 fluor: inactive; AID923: 0%; CRE-bla Fsk: inconclusive; HSD17B inh: -4%; HADH2 inh: 9%; 4MU fluor: inactive

What do the screens show for `O=S(=O)(c1ccc2c(c1)OCCO2)N1CCN(c2cccc(Cl)c2)CC1`?
A350 fluor: inactive; AID923: 0%; CRE-bla Fsk: inconclusive; HSD17B inh: -2%; HADH2 inh: 5%; 4MU fluor: inactive

How did Cc1cccc(NS(=O)(=O)c2ccccc2)n1 do in these assays?
AID923: -1%; CRE-bla Fsk: inconclusive; HSD17B inh: 25µM*; HADH2 inh: 20%[11.4 µM]

How did O=C(O)c1cc(-c2ccccc2)nc2ccccc12 do in these assays?
A350 fluor: inactive; AID923: -2%; CRE-bla Fsk: -7%; HSD17B inh: 3%; HADH2 inh: -2%; 4MU fluor: inactive

What do the screens show for `COC(=O)c1ccccc1N1C(=O)[C@@H]2C(c3ccc(F)cc3)=NO[C@@H]2C1=O`?
A350 fluor: 6.1e-08M*; AID923: 6%; CRE-bla Fsk: 11%; HSD17B inh: 0%; HADH2 inh: 7%; 4MU fluor: 6.1e-08M*

What do the screens show for `N[C@H](Cn1ccc(=O)c(O)c1)C(=O)O`?
A350 fluor: inconclusive; AID923: 0%; CRE-bla Fsk: 0%; HSD17B inh: 6%; HADH2 inh: 10%; 4MU fluor: inactive

Results for CC(C)(C)OC(=O)N[C@@H](Cc1ccccc1)c1nnc(SCC(=O)O)o1 ?
A350 fluor: inconclusive; AID923: -1%; CRE-bla Fsk: 1%; HSD17B inh: 4%; HADH2 inh: 5%; 4MU fluor: inactive

How did CC(=O)C(C)Oc1cc(C)cc2oc(=O)c(C)c(C)c12 (stereo unspecified) do in these assays?
A350 fluor: 1.9e-08M*; AID923: 0%; CRE-bla Fsk: 23%; HSD17B inh: 10µM*; HADH2 inh: 32µM*; 4MU fluor: 1.5e-08M*

Results for COc1cc(OC)c2c(C)c(Cl)c(=O)oc2c1 ?
A350 fluor: 4.3e-07M*; AID923: 1%; CRE-bla Fsk: inconclusive; HSD17B inh: 4µM*; HADH2 inh: 108%; 4MU fluor: 4.5e-07M*

How did Cc1ccc2cc(-c3noc(C4CCCO4)n3)c(=O)[nH]c2c1 (stereo unspecified) do in these assays?
AID923: 0%; CRE-bla Fsk: 12%; HSD17B inh: 32µM*; HADH2 inh: inconclusive

What do the screens show for `Cc1noc(C)c1-c1nc(Nc2ccncc2)c2ccccc2n1`?
A350 fluor: inactive; AID923: 0%; CRE-bla Fsk: inconclusive; HSD17B inh: inconclusive; HADH2 inh: 32µM*; 4MU fluor: inactive

How did C[C@H](O/N=C1/[C@H]2O[C@@H]2[C@@H](O)[C@H]2[C@H]1CCn1c(=O)n(-c3ccccc3)c(=O)n12)c1cn([C@H]2COC[C@H]2O)nn1 do in these assays?
AID923: -1%[11.5 µM]; HSD17B inh: -3%[11.4 µM]; HADH2 inh: -8%[11.4 µM]

What do the screens show for `Cc1cc(N=Cc2c(O)ccc3ccccc23)no1`?
AID923: 1%; CRE-bla Fsk: inconclusive; HSD17B inh: -20%; HADH2 inh: -24%

Results for Cc1cc(C)cc(O)c1 ?
AID923: -1%; CRE-bla Fsk: -6%; HSD17B inh: 1%; HADH2 inh: -2%

Results for Cc1cc(N2CCCCC2)n2ncc(-c3ccccc3)c2n1 ?
A350 fluor: 1.2e-08M*; AID923: 13%; CRE-bla Fsk: inconclusive; HSD17B inh: inconclusive; HADH2 inh: inconclusive; 4MU fluor: 5.5e-08M*

How did CCOc1ccccc1C(=O)N1CCC(n2nnc3cc(C)ccc32)CC1 do in these assays?
A350 fluor: inactive; AID923: -1%; CRE-bla Fsk: 12%; HSD17B inh: 2.5µM*; HADH2 inh: 6%; 4MU fluor: inactive

What do the screens show for `CS(=O)(=O)N1CCC(C(=O)N2CCc3ccccc3C2)CC1`?
A350 fluor: inconclusive; AID923: -1%; CRE-bla Fsk: -3%; HSD17B inh: -21%; HADH2 inh: 3%; 4MU fluor: inconclusive

What do the screens show for `O=C(C1CCN(S(=O)(=O)c2cccc3nsnc23)CC1)N1CCc2ccccc2C1`?
A350 fluor: 2.6e-08M*; AID923: 0%; CRE-bla Fsk: inconclusive; HSD17B inh: -2%; HADH2 inh: 4%; 4MU fluor: 2.6e-08M*

How did Ic1ccc2c(c1)N(c1ccccc1)c1cc(Nc3ccc4nc5ccc(I)cc5[n+](-c5ccccc5)c4c3)ccc1N2 do in these assays?
A350 fluor: inactive; AID923: 0%[11.5 µM]; CRE-bla Fsk: -11%[7.6 µM]; HSD17B inh: -22%[11.4 µM]; HADH2 inh: -5%[11.4 µM]; 4MU fluor: inactive

What do the screens show for `CN1C[C@@H]2C(c3ccc(C(F)(F)F)cc3)C3(c4cccnc4)CC2(C3)[C@H]1c1ccccc1` (stereo partly specified)?
AID923: 3%; HSD17B inh: 8%

What do the screens show for `O=C(O)CCc1ccc(-c2cccs2)n1NC(=O)c1ccc(O)cc1`?
A350 fluor: inactive; AID923: -2%; CRE-bla Fsk: -3%; HSD17B inh: -5%; HADH2 inh: -23%; 4MU fluor: inactive

Results for O=C(c1ccco1)n1nc(-c2ccccc2)nc1NCc1ccco1 ?
A350 fluor: 3.6e-08M*; AID923: -2%; CRE-bla Fsk: -4%; HSD17B inh: 474%; HADH2 inh: -8%; 4MU fluor: 1.1e-08M*

How did COC(=O)[C@H](C)NC(=O)Nc1ccc(OC)cc1OC do in these assays?
A350 fluor: 1.1e-08M*; AID923: -2%; CRE-bla Fsk: -3%; HSD17B inh: 4%; HADH2 inh: 15%; 4MU fluor: inconclusive

What do the screens show for `C=CCn1c(O)c(CN2CCOCC2)c(C)c(C#N)c1=O`?
A350 fluor: 1.1e-08M*; AID923: 7%; CRE-bla Fsk: 0%; HSD17B inh: -54%; HADH2 inh: -8%; 4MU fluor: 1.1e-08M*

What do the screens show for `Cc1ccc(-c2nc(C#N)c(NCCc3ccccn3)o2)cc1`?
A350 fluor: inactive; AID923: 1%; CRE-bla Fsk: 4%; HSD17B inh: inconclusive; HADH2 inh: 16%; 4MU fluor: inactive

How did O=c1oc(-c2ccco2)nc2ccccc12 do in these assays?
AID923: 0%; CRE-bla Fsk: inconclusive; HSD17B inh: -10%; HADH2 inh: -13%
